# Bioassay records (PubChem)
# PAFAH1B3 FP inh = blocks human PAF acetylhydrolase 1B catalytic subunit 3 | recombinant PAFAH1B3, FP-rhodamine probe, fluorescence polarization | AID 492972 | 340,000 tested, 0.28% active | inhibition, % at 3.39 µM;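 active = inhibition above the screen-wide average of all tested compounds plus 3 SD, cut at about 25% in these data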
# pPAFAH FP inh = inhibitors of human plasma PAF acetylhydrolase (pPAFAH); Q13093; recombinant pPAFAH, FP-rhodamine probe fluorescence polarization; inhibition, % at 3.39 µM; 330,000 tested, 1.5% active; AID 463082;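 active = inhibition above the mean inhibition across the screen plus 3 SD, cut at about 25% in these data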;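 note: inhibitors block binding of the rhodamine activity-based probe so polarization drops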
# Target sequence (Q13093 whole entry, looked up): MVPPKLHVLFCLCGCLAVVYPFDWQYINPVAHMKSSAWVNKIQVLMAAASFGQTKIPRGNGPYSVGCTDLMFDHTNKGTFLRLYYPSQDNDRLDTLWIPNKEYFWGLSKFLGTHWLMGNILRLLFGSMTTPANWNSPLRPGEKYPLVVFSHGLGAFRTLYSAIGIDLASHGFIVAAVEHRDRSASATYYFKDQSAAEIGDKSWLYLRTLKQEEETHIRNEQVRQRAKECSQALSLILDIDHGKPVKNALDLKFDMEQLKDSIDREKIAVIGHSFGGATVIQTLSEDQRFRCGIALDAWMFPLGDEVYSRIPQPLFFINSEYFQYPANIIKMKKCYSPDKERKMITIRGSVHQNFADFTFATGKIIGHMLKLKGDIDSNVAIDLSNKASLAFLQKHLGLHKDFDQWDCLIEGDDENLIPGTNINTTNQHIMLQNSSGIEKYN
# PAFAH1B2 inh = PAFAH1B2 (human) inhibition. recombinant PAFAH1B2, FP-rhodamine activity probe, fluorescence polarization. inhibition, % at 3.39 µM. P68402. 340,000 tested, 1.2% active;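 active = inhibition above the mean of all tested compounds plus 3 SD, cut at about 24% in these data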
# LYPLA1 counter = LYPLA1 (human) inhibition in PME1 counter-screen | AID 2174 | 320,000 tested, 0.16% active | O75608 | inhibition, % at 5.9 µM | recombinant LYPLA1, FP-Rh probe fluorescence polarization;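 active = inhibition above the mean of all tested compounds plus 3 SD, set per campaign, cut at about 14% in these data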;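 note: inhibitors block serine hydrolase probe labeling of LYPLA1 so polarization falls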
# LYPLA2 inh = counter-screen for PME1 inhibitors: inhibitors of human LYPLA2; recombinant LYPLA2, FP-Rh probe fluorescence polarization; 320,000 tested, 0.38% active; O95372; AID 2177; inhibition, % at 5.9 µM;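 active = inhibition above the screen-wide mean plus 3 SD, limit set per campaign, cut at about 26% in these data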
# PAFAH2 FP inh = inhibitors of human PAFAH2; inhibition, % at 3.39 µM; recombinant PAFAH2, FP-rhodamine activity probe, fluorescence polarization; 340,000 tested, 0.99% active;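 active = inhibition above the mean over all tested compounds plus 3 SD, cut at about 30% in these data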;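 note: inhibitors block probe labeling of enzyme so polarization drops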
# PAFAH2 confirm = confirmation of human PAFAH2 inhibitors; shares compounds with PAFAH2 FP inh; 2,300 tested, 65% active; inhibition, % at 3.39 µM; recombinant PAFAH2, FP-rhodamine activity probe, fluorescence polarization;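 active = mean inhibition over three repeats above a set limit taken from the earlier primary screen, cut at about 30% in these data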;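 note: inhibitor blocks binding of rhodamine activity probe so polarization falls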
# A number is an active result; i = inactive; nt = not tested or not shown. Shown are actives, neighbours in structure and some others; about 2.9% of the full set was active somewhere.
SMILES,PAFAH1B3 FP inh,pPAFAH FP inh,PAFAH1B2 inh,LYPLA1 counter,LYPLA2 inh,PAFAH2 FP inh,PAFAH2 confirm
COc1ccc(NC(=O)CSc2ccc3c4c(cccc24)C(=O)c2ccccc2-3)cc1,i,i,i,i,i,i,nt
Cc1ccc(NC(=O)COC(=O)c2cccnc2Cl)cc1S(=O)(=O)N1CCCCC1,i,i,i,i,i,53,34
Cc1[nH]c2ccccc2c1/C=N/NC(=O)c1ccccc1,i,i,i,i,i,i,nt
O=C(COC(=O)c1cccs1)Nc1ccccc1[N+](=O)[O-],i,i,i,i,i,75,68
CCOc1ccc(N(CC)C(=O)COc2cc(=O)n(CC)c3ccccc23)cc1,i,i,i,i,i,i,nt
COc1ccc(NC(=O)COC(=O)C2CCCCC2)c([N+](=O)[O-])c1,i,i,i,i,i,30,i
COc1ccc(C(=O)OCCCOC(=O)c2ccc(OC)cc2OC)c(OC)c1,i,i,i,i,i,i,nt
O=C(CNC(=O)C12CC3CC(CC(C3)C1)C2)N1CCN(S(=O)(=O)/C=C/c2ccccc2)CC1,i,i,i,i,i,35,i
Cc1ccc(S(=O)(=O)Nc2c(O)ccc3ccccc23)cc1,nt,i,nt,i,i,nt,nt
Nc1nnn(CC(=O)N/N=C/c2ccccc2Cl)n1,nt,i,nt,i,i,nt,nt
O=C(CCNC(=O)c1ccccc1)OCC(=O)c1ccccc1,i,i,i,i,i,33,i
O=C(CCC(=O)OCC(F)(F)C(F)F)Nc1ccc(F)cc1F,i,i,i,i,i,i,nt
O=C(COC(=O)/C=C/c1ccccc1)NCCC1=CCCCC1,i,i,i,i,i,46,44
O=C(c1ccc(-c2cccc(C(F)(F)F)c2)o1)N1CCCC(C(F)(F)F)C1 (stereo unspecified),i,i,i,i,i,33,i
CC(=O)N1CCC(C(=O)Nc2ccc(S(=O)(=O)N3CCCC(C)C3)cc2)CC1 (stereo unspecified),i,nt,i,nt,nt,i,nt
COc1ccc(C2c3sc(=O)[nH]c3SC3C4CCC(C4)C23)cc1OC (stereo unspecified),i,i,i,i,i,i,nt
Cc1ccc(C(=O)OCC(=O)NC(C)c2ccccc2)cc1C (stereo unspecified),i,i,i,nt,nt,75,63
COc1ccccc1CNS(=O)(=O)CCNCCc1ccccc1,i,nt,i,nt,nt,i,nt
CC(C)=CC(=O)OCC(=O)Nc1cccc([N+](=O)[O-])c1,i,i,i,i,i,76,75
O=C(COC(=O)/C=C/c1ccccc1)NC1CC1,i,i,i,i,i,54,33
CCOc1ccc(C(=O)OC(C)CN2CCCCC2)cc1 (stereo unspecified),i,i,i,i,i,57,i
COc1ccc(/C=N/NC(=O)c2ccccc2O)cc1Cn1cc([N+](=O)[O-])cn1,i,i,i,i,i,i,nt
Cc1ccc(C(=O)c2ccccc2C(=O)OCC(=O)Nc2cccc([N+](=O)[O-])c2)cc1,i,i,i,i,i,73,77
Cc1cccc(NC(=O)c2ccc(NC(=O)CC3SC(N4CCCC4)=NC3=O)cc2)n1 (stereo unspecified),i,i,i,i,i,i,nt
Cc1nc(C)c(C(=O)OCC(=O)Nc2cccc(C)c2C)s1,i,i,i,i,i,66,51
SMILES,PAFAH1B3 FP inh,pPAFAH FP inh,PAFAH1B2 inh,LYPLA1 counter,LYPLA2 inh,PAFAH2 FP inh,PAFAH2 confirm
O=C(COC(=O)c1c[nH]c2ccccc12)Nc1ccc([N+](=O)[O-])cc1,i,i,i,i,i,73,73
O=c1[nH]c(Nc2ccccc2Cl)cc2ccccc12,i,i,i,i,i,i,nt
CC(C)OCC(O)CN1CCN(CCN2C(=O)c3cccc4cccc(c34)C2=O)CC1 (stereo unspecified),i,i,i,i,i,i,nt
CCOc1ccccc1-c1nc(-c2cc3ccc(C)cc3[nH]c2=O)no1,i,i,i,i,i,52,32
Cc1ccc(-c2ccc(/C=C3\C(=O)ON=C3c3ccccc3)o2)c([N+](=O)[O-])c1,i,i,i,i,i,32,i
Cc1ccc2nc(SCC3CCCCO3)[nH]c2c1 (stereo unspecified),i,i,i,i,i,i,nt
CCC(C)(C(=O)Nc1c(C)cccc1C)N(C)C(=O)c1ccc2ccccc2n1 (stereo unspecified),i,i,i,i,i,i,nt
O=C(COC(=O)/C=C/c1cccc(Br)c1)NCCc1ccccc1,i,i,i,i,i,i,nt
O=C(NCc1cccc(F)c1)c1cccc2c1C(=O)c1ccc(N3CCC(Cc4ccccc4)CC3)cc1S2(=O)=O,i,i,i,nt,nt,i,nt
Cc1cc(C(=O)OCC(=O)NC(C)c2ccccc2)c(C)o1 (stereo unspecified),i,i,i,i,i,32,i
CC1CC1C(=O)OCC(=O)Nc1cccc([N+](=O)[O-])c1 (stereo unspecified),i,i,i,i,i,82,84
CC1=C(C(N)=O)C(c2ccc(Cl)c(Cl)c2)n2ncnc2N1 (stereo unspecified),i,i,i,i,i,i,nt
O=S(=O)(Nc1c(O)ccc2ccccc12)c1cccc2ccccc12,i,i,i,i,i,32,i
Cc1ccc(NC(=O)COC(=O)c2ccco2)cc1,i,i,i,i,i,62,53
COc1ccccc1C(=O)OCC(=O)NC12CC3CC(CC(C3)C1)C2,i,nt,i,nt,nt,74,82
O=C(COC(=O)c1cccc(S(=O)(=O)N2CCCCCC2)c1)Nc1ccccc1C(F)(F)F,i,i,i,i,i,58,36
O=C(COC(=O)C1C2CC3OC(=O)C1C3C2)Nc1ccccc1 (stereo unspecified),i,i,i,i,i,75,66
Nc1c(C(=O)Nc2ccccc2F)sc2nc(-c3cccnc3)ccc12,i,i,i,i,i,i,nt
O=C(Nc1ccc(O)cc1C(=O)O)c1cccc(Br)c1,i,i,i,i,i,38,i
O=C1C(Cl)=C(Nc2ccccc2O)C(=O)N1CCc1ccccc1,i,i,i,i,i,44,37
O=C(CCC(=O)N1CCN(c2ccccn2)CC1)c1cccs1,i,i,i,nt,nt,i,nt
CCC(CO)Nc1ncnc2c1cnn2-c1ccc(Cl)cc1 (stereo unspecified),i,i,i,i,i,i,nt
COc1cccc(/C=C/C(=O)OCC(=O)Nc2cccc(S(=O)(=O)N(C)C)c2)c1,i,i,i,i,i,69,60
